{"source": "PubChem BioAssay AID504523", "about": "(Broad Institute, 2011)", "note": "About 490 (0.14%) of roughly 340,000 compounds were called active. For the sample, actives were picked, then their nearest neighbours and some compounds at random. Unmarked numbers belong to inactive results. Rule as the data show it: active = inhibition above about 12%; inconclusive = no clear call, values can overlap the other calls; inactive = below about 7.3%.", "data": [{"biological_target": "Kelch-like ECH-associated protein 1 (Homo sapiens) (UniProt Q14145)", "sequence (Q14145 whole entry, looked up, the tested form may be a part)": "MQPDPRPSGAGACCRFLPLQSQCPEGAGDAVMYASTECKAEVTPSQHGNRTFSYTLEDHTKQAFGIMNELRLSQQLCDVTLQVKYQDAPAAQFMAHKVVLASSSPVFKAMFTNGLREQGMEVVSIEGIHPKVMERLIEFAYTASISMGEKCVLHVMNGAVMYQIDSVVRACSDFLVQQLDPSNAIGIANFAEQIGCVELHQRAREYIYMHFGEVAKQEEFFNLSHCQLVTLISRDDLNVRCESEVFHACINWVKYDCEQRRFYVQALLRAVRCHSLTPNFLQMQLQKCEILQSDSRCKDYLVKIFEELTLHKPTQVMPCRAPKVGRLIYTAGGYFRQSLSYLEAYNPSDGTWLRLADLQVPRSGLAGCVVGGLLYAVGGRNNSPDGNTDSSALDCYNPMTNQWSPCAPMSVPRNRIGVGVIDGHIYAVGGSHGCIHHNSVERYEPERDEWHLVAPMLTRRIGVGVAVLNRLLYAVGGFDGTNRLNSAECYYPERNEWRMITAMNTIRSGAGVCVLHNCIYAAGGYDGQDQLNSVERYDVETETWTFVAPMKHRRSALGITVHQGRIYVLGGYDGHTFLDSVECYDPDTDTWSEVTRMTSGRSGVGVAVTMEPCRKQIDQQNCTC", "experiment": "Keap1-Nrf2 protein-protein interaction inhibitors, primary screen, biochemical, fluorescence polarization, single point (AID 504523);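 also: human Keap1 Kelch domain with fluorescein labeled Nrf2 9mer peptide probe; 0% = neutral control wells and 100% = peptide positive control; higher means more block of Keap1 binding to Nrf2 peptide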", "conditions": "Keap1 Kelch-Nrf2 peptide fluorescence polarization, 1536-well; at 9.4 µM; active compounds read high", "values": [{"smiles": "COc1ccc(OC)c2[nH]c(=O)c(CCNC(=O)C(=O)c3c[nH]c4ccccc34)cc12", "inhibition": "-5.41%"}, {"smiles": "CN(C)C(=S)N=c1ssc(=S)n1Cc1ccco1", "inhibition": "-0.0433%"}, {"smiles": "COc1ccccc1NC(=O)CSc1nnc(Cn2nnc(-c3ccccc3)n2)n1-c1ccccc1", "inhibition": "0.652%"}, {"smiles": "CSCCC(NC(=O)COc1ccccc1)C(=O)N1CCN(c2cccc(C(F)(F)F)c2)CC1", "note": "(stereo unspecified)", "inhibition": "1.75%"}, {"smiles": "O=C(NCc1ccncc1)C(=O)NCc1ccco1", "inhibition": "-3.77%"}, {"smiles": "COc1ccc(CCNC(=O)COC(=O)Cc2cccc(F)c2)cc1", "inhibition": "-1.56%"}, {"smiles": "Cc1ccc(-n2ncc(C(=O)NC3CC3)c2C2CCN(C(=O)OC(C)(C)C)CC2)c(C)c1", "inhibition": "-3.33%"}, {"smiles": "Cc1ccc(OC(=O)c2cncc(Br)c2)c(C)c1", "inhibition": "5.58%"}, {"smiles": "COc1ccc(S(=O)(=O)Nc2ccccc2C(=O)N2CCCC2)cc1C", "inhibition": "-0.35%"}, {"smiles": "CCOC(=O)N1CCN(C(=O)COC(=O)c2cccc(S(C)(=O)=O)c2)CC1", "inhibition": "1.11%"}, {"smiles": "CC1(C)CC(=O)C(N=Nc2c(F)cccc2F)=C(O)C1", "inhibition": "37.8% (active)"}, {"smiles": "O=C1CC(Cc2ccc(Cl)cc2)C(=O)N1c1cc(Cl)ccn1", "note": "(stereo unspecified)", "inhibition": "40.7% (active)"}, {"smiles": "Cc1ccc2nc(NC(=O)C3CSC4(C)CCC(=O)N34)sc2c1", "note": "(stereo unspecified)", "inhibition": "-0.772%"}, {"smiles": "CC1Cc2cc(/C(O)=C3\\C(=O)C(=O)N(Cc4cccnc4)C3c3ccccc3F)ccc2O1", "note": "(stereo unspecified)", "inhibition": "-1.04%"}, {"smiles": "Cc1nn(C)c(C)c1Sc1ccccc1N", "inhibition": "-2.63%"}, {"smiles": "O=C(NCCS(=O)(=O)NCc1ccc(Cl)cc1)c1ccccc1", "inhibition": "-4.29%"}, {"smiles": "CCCCN(C(=O)C(CCSC)N1C(=O)c2ccccc2C1=O)c1c(N)n(CCC)c(=O)[nH]c1=O", "note": "(stereo unspecified)", "inhibition": "-8.81%"}, {"smiles": "O=S(=O)(c1ccc(Br)cc1)c1nc(-c2ccccc2)oc1N1CCOCC1", "inhibition": "-9.08%"}, {"smiles": "O=C(CCc1ccccc1)NNc1ccc(F)cc1", "inhibition": "12.6% (active)"}, {"smiles": "CCCc1cc(-c2n[nH]c(=S)n2Cc2ccccc2)cs1", "inhibition": "-5.54%"}, {"smiles": "CCCC1OC23CCCCC2C(C#N)(C#N)C1(C#N)C(=N)O3", "note": "(stereo unspecified)", "inhibition": "20.6% (active)"}, {"smiles": "COc1cc(OC)c(S(=O)(=O)Nc2ccccc2C(=O)O)cc1S(=O)(=O)Nc1ccccc1C(=O)O", "inhibition": "15.6% (active)"}, {"smiles": "COc1ccc(/C=N/Nc2ncnc3sc4c(c23)CCCC4)cc1O", "inhibition": "-9.16%"}, {"smiles": "Cc1onc(-c2ccc(Cl)cc2)c1-c1ccnn1S(=O)(=O)c1ccc(Cl)cc1", "inhibition": "-1.71%"}, {"smiles": "Cc1cccc(C2c3c(n(C)c(=O)n(C)c3=O)N=C3c4ccccc4C(=O)C32)c1", "note": "(stereo unspecified)", "inhibition": "-0.0535%"}, {"smiles": "O=C(CNCc1ccco1)Nc1cc(S(=O)(=O)N2CCOCC2)ccc1N1CCCC1", "inhibition": "-2.82%"}, {"smiles": "Cn1c(=O)c2c(SCC(=O)N3CCOCC3)nc(C3CC3)nc2n(C)c1=O", "inhibition": "-7.01%"}, {"smiles": "O=S(=O)(c1cccs1)N1CCN(CCOc2ccccc2)CC1", "inhibition": "-5.25%"}, {"smiles": "CCCc1nnc(NC(=O)CCC(=O)NC2CC2)s1", "inhibition": "-3.82%"}, {"smiles": "Oc1ccc2ccc3cccc[n+]3c2c1", "inhibition": "128% (active)"}, {"smiles": "Cc1c(C(=O)NC(=S)NCc2cccnc2)oc2ccccc12", "inhibition": "-0.251%"}, {"smiles": "CCCCC(=O)Nc1ccc(C(=O)NCCCn2ccnc2)cc1", "inhibition": "-4.02%"}, {"smiles": "CC(C)C(NS(=O)(=O)c1cccs1)C(=O)Nc1nc(C(C)(C)C)cs1", "note": "(stereo unspecified)", "inhibition": "1.11%"}, {"smiles": "Cn1c(CCNS(=O)(=O)c2ccc(F)cc2)nnc1SCc1cccnc1", "inhibition": "-1.02%"}, {"smiles": "Cc1ccc(Nc2nc(CSc3nnc(-c4ccncc4)n3-c3ccccc3C)cs2)cc1", "inhibition": "-6.12%"}, {"smiles": "COc1cccc(CC(=O)N2CCCC(CCC(=O)N3CCN(c4ccccn4)CC3)C2)c1", "note": "(stereo unspecified)", "inhibition": "2.29%"}, {"smiles": "O=C(Nc1cccc2c1N(C(=O)c1ccco1)CCC2)c1ccco1", "inhibition": "0.867%"}, {"smiles": "O=C1C(=O)N(CCN2CCOCC2)C(c2ccccn2)/C1=C(/O)c1ccc(Cl)cc1", "note": "(stereo unspecified)", "inhibition": "-6.66%"}, {"smiles": "CC1(C)C(C=C(Cl)Cl)C1C(=O)NC(O)C(=O)c1ccccc1", "note": "(stereo unspecified)", "inhibition": "1.65%"}, {"smiles": "Cc1ccc(Nc2cc(C)nc3c(C)ccc([N+](=O)[O-])c23)cc1", "inhibition": "-0.384%"}, {"smiles": "CC1(C)Cc2ccccc2-c2nnc(-c3cccc(O)c3)n21", "inhibition": "-0.455%"}, {"smiles": "CC(C)(O)C#Cc1ncc(C(F)(F)F)cc1Cl", "inhibition": "2.69%"}, {"smiles": "COC(C[C@H](O)CC(=O)COCc1ccccc1)OC", "inhibition": "-0.107%"}, {"smiles": "Oc1ccc(-c2nc3ccccc3nc2-c2ccc(O)cc2O)c(O)c1", "inhibition": "5.29%"}, {"smiles": "CN(C(=O)CC1C(=O)NCCN1Cc1ccc(F)cc1Cl)C1CCCCC1", "note": "(stereo unspecified)", "inhibition": "-12.6%"}, {"smiles": "Cc1ccccc1CNC(=O)CCC(=O)N1Cc2ccccc2Oc2ncccc21", "inhibition": "0.575%"}, {"smiles": "COc1ccc(-c2nonc2NC(=O)c2oc3ccc(F)cc3c2C)cc1OC", "inhibition": "4.52%"}, {"smiles": "CC(=O)Nc1ccc(S(=O)(=O)NNC(=O)CCc2ccccc2)cc1", "inhibition": "-9.19%"}, {"smiles": "O=c1cnnc(Nc2ccccc2F)[nH]1", "inhibition": "-0.638%"}, {"smiles": "CN1c2ccc([N+](=O)[O-])cc2C(C)(C)C12C=Cc1cc(C(=O)O)ccc1O2", "note": "(stereo unspecified)", "inhibition": "4.39%"}, {"smiles": "CCCCNC(=O)C1CCCN(S(=O)(=O)c2ccc(S(=O)(=O)NCC(C)C)cc2)C1", "note": "(stereo unspecified)", "inhibition": "-0.397%"}, {"smiles": "O=C(C1=C(O)C(=O)N(CCOCCO)C1c1ccccn1)c1cccs1", "note": "(stereo unspecified)", "inhibition": "5.97%"}, {"smiles": "CCCc1nc(-c2cc3cc(C)ccc3[nH]c2=O)no1", "inhibition": "0.406%"}, {"smiles": "Cc1cccc(N=Nc2c(O)[nH]c3ccc(F)cc23)c1", "inhibition": "0.392%"}, {"smiles": "O=C1c2cccc3c([N+](=O)[O-])ccc(c23)C(=O)N1CC1CCCO1", "note": "(stereo unspecified)", "inhibition": "-6.02%"}, {"smiles": "CCN1CC=C2C(C#N)=C(N)C(C#N)(C#N)[C@H](c3ccoc3)[C@H]2C1", "inhibition": "26.5% (active)"}, {"smiles": "CCOC(=O)c1c(NC(=O)CSc2nnc(CNc3ccc(C)cc3C)o2)sc(C)c1C", "inhibition": "3.69%"}, {"smiles": "CSCC[C@H](NC(=O)NCCc1ccc(F)cc1)C(=O)O", "inhibition": "1.87%"}, {"smiles": "CC(C)C[C@H](NC(=O)C1CCC(CNC(=O)[C@@H]2CCCN2C(=O)OC(C)(C)C)CC1)C(=O)O", "note": "(stereo partly specified)", "inhibition": "0.427%"}, {"smiles": "C=C(C)C1CC=C(C)/C(=N\\NC(=O)CNc2ccccc2OC)C1", "note": "(stereo unspecified)", "inhibition": "0.164%"}, {"smiles": "Cc1cc(C)nc(N2C(=O)CC(Cc3ccccc3)C2=O)n1", "note": "(stereo unspecified)", "inhibition": "2.94%"}, {"smiles": "COc1ccc(C2C(C#N)=C(N)Oc3cc(N)ccc32)cc1OC", "note": "(stereo unspecified)", "inhibition": "-3.33%"}, {"smiles": "CCN1/C(=C\\c2ccc3ccccc3[n+]2CC)Sc2cc(C)ccc21", "inhibition": "15.5% (active)"}, {"smiles": "CC(=O)Oc1ccc(C(C)=O)c2c1OCCO2", "inhibition": "-3%"}, {"smiles": "CC(C(=O)O)N1C(=O)c2cccc3cccc1c23", "note": "(stereo unspecified)", "inhibition": "-0.759%"}, {"smiles": "CC(OC(=O)c1ccccc1OCc1ccc(Cl)cc1)C(N)=O", "note": "(stereo unspecified)", "inhibition": "-6.61%"}, {"smiles": "COc1ccc(CNCCCO)cc1OC", "inhibition": "-3.09%"}, {"smiles": "CC(C)(C)Nc1nc(-c2ccccn2)nc2ccccc12", "inhibition": "-3.56%"}, {"smiles": "COc1ccccc1NC(=O)CCN1CCN(c2ccc(Cl)cc2)CC1", "inhibition": "2.69%"}, {"smiles": "Cc1cc(C(=O)NCCc2ccc(Cl)cc2)n(-c2ccccc2)n1", "inhibition": "-8.41%"}, {"smiles": "O=C(O)CC(CC(=O)N1CCOCC1)c1ccccc1", "note": "(stereo unspecified)", "inhibition": "-1.3%"}, {"smiles": "O=S1(=O)CC/C(=N\\Nc2ccc(F)cc2)c2ccsc21", "inhibition": "3.88%"}, {"smiles": "CC(O)c1ccc(OCCN(C)c2ccccn2)cc1", "note": "(stereo unspecified)", "inhibition": "2.21%"}, {"smiles": "Cc1nc(SCC(=O)NC2CCCCC2C)c(C#N)c(C)c1C", "note": "(stereo unspecified)", "inhibition": "-1.86%"}, {"smiles": "O=C(CSc1n[nH]c(-c2cccs2)n1)N1CCCCC1", "inhibition": "-2.81%"}, {"smiles": "COc1ccc(C2c3ccc(O)cc3Oc3ncn(CCCO)c(=N)c32)cc1OC", "note": "(stereo unspecified)", "inhibition": "28.8% (active)"}, {"smiles": "CCC1CCC2(CC1)NC(=O)N(CC(=O)Nc1ccc(OC)cc1)C2=O", "note": "(stereo unspecified)", "inhibition": "-5.89%"}, {"smiles": "O=C(CNC(=O)c1ccc(Br)o1)NCC1CCCO1", "note": "(stereo unspecified)", "inhibition": "3.4%"}, {"smiles": "COCCN(C(=O)C(C)N1C(=O)c2ccccc2C1=O)c1c(N)n(CC(C)C)c(=O)[nH]c1=O", "note": "(stereo unspecified)", "inhibition": "-8.05%"}, {"smiles": "Cc1nonc1C1CCCN1Cc1nc(-c2ccc(F)cc2F)oc1C", "note": "(stereo unspecified)", "inhibition": "-5.07%"}, {"smiles": "CCOC(=O)C1(Cc2ccc(Cl)cc2)CCN(C(=O)C2=NNC(=O)CC2)CC1", "inhibition": "0.91%"}, {"smiles": "COCCOC(=O)c1sc(=S)n(CCOC)c1N", "inhibition": "-0.978%"}, {"smiles": "CC1(C)CC(=O)C(C2=NC(C)(C)Cc3ccccc32)=C(O)C1", "inhibition": "-1.79%"}, {"smiles": "CCN(CC)CCN1C(=O)C2C(C(=O)Nc3ccc(Br)cc3)C3C=CC2(O3)C1C(=O)NC1CCCCC1", "note": "(stereo unspecified)", "inhibition": "-0.939%"}, {"smiles": "COc1ccc(N2C(=O)C(O)C2c2ccc(C)cc2)cc1", "note": "(stereo unspecified)", "inhibition": "-3.41%"}, {"smiles": "CCOC(=O)C1(Cc2ccccc2C)CCCN(S(C)(=O)=O)C1", "note": "(stereo unspecified)", "inhibition": "-4.08%"}, {"smiles": "COc1ccccc1CCNC(=O)CN1C(=O)NC2(CCCC2)C1=O", "inhibition": "-5.6%"}, {"smiles": "CC(Sc1nnc(C2CC2)n1C1CC1)C(=O)Nc1ccc(C(N)=O)cc1", "note": "(stereo unspecified)", "inhibition": "-1.4%"}, {"smiles": "COC(=O)c1sc(N)c(C(=O)OC)c1COC(=O)CNS(=O)(=O)c1ccc(C)cc1", "inhibition": "2.32%"}, {"smiles": "COc1ccc(CCNCC(O)Cn2ccc3ccccc32)cc1OC", "note": "(stereo unspecified)", "inhibition": "-7.66%"}, {"smiles": "COc1cc(/C=N/N=C(\\N)c2nonc2N)cc(OC)c1OC", "inhibition": "1.13%"}]}]}
